Settings in all cases: mRNA level, 48 h; actives raise or lower the signal
Read-out in test [1]: Heat shock 70 kDa protein 1 (HSPA1A), gene 3303
Description: LTEA_HepaRG_HSPA1A: Life Technologies and Expression Analysis (LTEA) Assay for Heat shock 70 kDa protein 1 (HSPA1A) using HepaRG (AID 2283502). The procedure, abridged: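 HSPA1A expression measured by qRT-PCR with ACTB/GAPDH/POLR2A normalization; curves fitted in both directions relative to DMSO vehicle. Exposure: 48 h in HepaRG cells, duplicate 8-point half-log series from 100 uM, 0.5% DMSO, serum-free induction medium.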

Read-out in test [2]: Hypoxia-inducible factor 1-alpha (Homo sapiens) (UniProt Q16665)
The test is described as follows: LTEA_HepaRG_HIF1A: Life Technologies and Expression Analysis (LTEA) Assay for Hypoxia-inducible factor 1 (HIF1A) Trancription factor using HepaRG (AID 2283503). Summed up: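 HIF1A transcript level read by qRT-PCR (ACTB, GAPDH, POLR2A normalization) after 48 h chemical exposure of HepaRG cultures. Eight half-log concentrations, top 100 uM, 0.5% DMSO vehicle, duplicates; bidirectional curve fit against DMSO baseline.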

Read-out in test [3]: 3-Hydroxy-3-Methylglutaryl-CoA Synthase 2 (HMGCS2), HMGCS2 (gene 3158)
Description: LTEA_HepaRG_HMGCS2: Life Technologies and Expression Analysis (LTEA) Assay for 3-Hydroxy-3-Methylglutaryl-CoA Synthase 2 (HMGCS2) using HepaRG (AID 2283504). The procedure, abridged: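 Expression of HMGCS2 in human HepaRG liver cells is measured by qRT-PCR 48 h after dosing (highest 100 uM, half-log series, 0.5% DMSO). Values come from bidirectional concentration-response fitting with DMSO as baseline.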

Read-out in test [4]: HGF (gene 3082)
Description: LTEA_HepaRG_HGF: Life Technologies and Expression Analysis (LTEA) Assay for Hepatocyte Growth Facto (HGF) using HepaRG (AID 2283505). The procedure, abridged: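 Gain or loss of HGF mRNA in human HepaRG liver cells after 48 h chemical exposure; eight concentrations up to 100 uM with 0.5% DMSO vehicle, quantified by TaqMan qRT-PCR.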

Read-out in test [5]: Insulin Like Growth Factor 1 (IGF1), IGF1 (gene 3479)
The test is described as follows: LTEA_HepaRG_IGF1: Life Technologies and Expression Analysis (LTEA) Assay for Insulin Like Growth Factor 1 (IGF1) using HepaRG (AID 2283506). The procedure, abridged:
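Expression measured by TaqMan qRT-PCR on a Fluidigm array, with three housekeeping genes for normalisation, after 48 h treatment of HepaRG cells. Top concentration 100 uM with half-log steps, 0.5% DMSO vehicle, bidirectional fit.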

Read-out in test [6]: Insulin-like growth factor-binding protein 1 (IGFBP1), IGFBP1 (gene 3484)
The test is described as follows: LTEA_HepaRG_IGFBP1: Life Technologies and Expression Analysis (LTEA) Assay for Insulin-like growth factor-binding protein 1 (IGFBP1) using HepaRG (AID 2283508). Summed up: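 mRNA induction or loss was quantified by qRT-PCR after 48 h chemical exposure of human HepaRG cells, with 0.5% DMSO as vehicle and baseline. Concentration-response over eight points up to 100 uM.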

Read-out in test [7]: Interleukin 6 (IL6), IL6 (gene 3569)
The test is described as follows: LTEA_HepaRG_IL6: Life Technologies and Expression Analysis (LTEA) Assay for Interleukin 6 (IL6) using HepaRG (AID 2283509). The procedure, abridged:
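Changes in IL6 mRNA, up or down relative to 0.5% DMSO controls, were derived from concentration-response curves in human HepaRG cells treated for 48 h at up to 100 uM, with ACTB, GAPDH and POLR2A as normalizers.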

Read-out in test [8]: Interleukin 6 Receptor (IL6R), IL6R (gene 3570)
Description: LTEA_HepaRG_IL6R: Life Technologies and Expression Analysis (LTEA) Assay for Interleukin 6 Receptor (IL6R) using HepaRG (AID 2283510).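 For AC50: differentiated human HepaRG liver cells in serum-free induction medium; TaqMan qRT-PCR signal normalized to ACTB GAPDH and POLR2A housekeeping genes.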 The procedure, abridged:
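IL6R transcript level by qRT-PCR after 48 h chemical exposure (8-point, half-log, max 100 uM, 0.5% DMSO vehicle) of HepaRG cells in serum-free induction medium. Normalized to three housekeeping genes; curves fitted in both directions relative to DMSO.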

Read-out in test [9]: Potassium channel subfamily K member 1 (KCNK1), KCNK1 (gene 3775)
The test is described as follows: LTEA_HepaRG_KCNK1: Life Technologies and Expression Analysis (LTEA) Assay for Potassium channel subfamily K member 1 (KCNK1) using HepaRG (AID 2283511). Summed up: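 Human HepaRG cultures receive test chemicals for 48 h in 0.5% DMSO, top concentration 100 uM with half-log dilutions. Induction or suppression of KCNK1 mRNA relative to DMSO is derived by bidirectional fitting of qRT-PCR data.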

Read-out in test [10]: Keratin 19 (KRT19), KRT19 (gene 3880)
The test is described as follows: LTEA_HepaRG_KRT19: Life Technologies and Expression Analysis (LTEA) Assay for Keratin 19 (KRT19) using HepaRG (AID 2283512). Summed up: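 Gene-expression endpoint in the human liver line HepaRG after 48 h exposure to up to 100 uM test chemical with 0.5% DMSO vehicle; KRT19 mRNA by qRT-PCR, analyzed bidirectionally versus DMSO.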

Read-out in test [11]: JUN Transcription Factor, JUN (gene 3725)
The test is described as follows: LTEA_HepaRG_JUN: Life Technologies and Expression Analysis (LTEA) Assay for JUN Transcription Factor using HepaRG (AID 2283513). The procedure, abridged:
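mRNA measured by TaqMan qRT-PCR after 48 h chemical exposure of HepaRG cultures; normalization to three housekeeping genes. Duplicate eight-point half-log curves from 100 uM in 0.5% DMSO; gain or loss fitted against DMSO baseline.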

Read-out in test [12]: Lipase C (LIPC), LIPC (gene 3990)
The test is described as follows: LTEA_HepaRG_LIPC: Life Technologies and Expression Analysis (LTEA) Assay for Lipase C (LIPC) using HepaRG (AID 2283514). Summed up:
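In this multiplexed gene-expression screen, human HepaRG cultures received test chemicals for 48 h across eight concentrations with 100 uM highest, in duplicate. Values reflect LIPC mRNA induction or suppression versus DMSO vehicle, from normalized qRT-PCR.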

Read-out in test [13]: Lipoprotein lipase (LPL), LPL (gene 4023)
The test is described as follows: LTEA_HepaRG_LPL: Life Technologies and Expression Analysis (LTEA) Assay for Lipoprotein lipase (LPL) using HepaRG (AID 2283515). The procedure, abridged: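 Concentration-response testing used half-log steps from 100 uM in 0.5% DMSO on human HepaRG cells, 48 h, duplicate wells. Phenobarbital 1 mM served as induction control; LPL mRNA was normalized to ACTB, GAPDH, POLR2A.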

Read-out in test [14]: MicroRNA 122 (MIR122), gene 406906
Description: LTEA_HepaRG_MIR122: Life Technologies and Expression Analysis (LTEA) Assay for MicroRNA 122 (MIR122) using HepaRG (AID 2283516). Note: the transcript read is the microRNA miR-122. The procedure, abridged:
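Expression measured by microfluidic qRT-PCR with three housekeeping genes for normalisation, after 48 h treatment of HepaRG cultures. Eight concentrations (top 100 uM, half-log steps, 0.5% DMSO vehicle) in duplicate; gain or loss fitted relative to vehicle.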

Read-out in test [15]: matrix metalloproteinase-10 (MMP10), MMP10 (gene 4319)
Description: LTEA_HepaRG_MMP10: Life Technologies and Expression Analysis (LTEA) Assay for matrix metalloproteinase-10 (MMP10) using HepaRG (AID 2283517). Summed up:
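In differentiated HepaRG cultures kept in 0.5% DMSO, test chemicals act for 48 h over an eight-point range with a top dose of 100 uM. Expression is then quantified by TaqMan RT-PCR against ACTB, GAPDH and POLR2A.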

Read-out in test [16]: MYC, MYC (gene 4609)
Description: LTEA_HepaRG_MYC: Life Technologies and Expression Analysis (LTEA) Assay for MYC using HepaRG (AID 2283518). The procedure, abridged:
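Cells are thawed, plated and cultured 48 h, then treated for 48 h with test chemicals (eight half-log concentrations from 100 uM, 0.5% DMSO vehicle). RNA is isolated and MYC expression quantified by qRT-PCR against three housekeeping genes.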

Read-out in test [17]: matrix metalloproteinase-3 (MMP3), MMP3 (gene 4314)
The test is described as follows: LTEA_HepaRG_MMP3: Life Technologies and Expression Analysis (LTEA) Assay for matrix metalloproteinase-3 (MMP3) using HepaRG (AID 2283519). The procedure, abridged:
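Human liver HepaRG cultures received chemicals (top concentration 100 uM, 0.5% DMSO) for 48 h in duplicate. MMP3 mRNA induction or loss was then assessed via TaqMan qRT-PCR with housekeeping-gene normalisation.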

Read-out in test [18]: Paternally Expressed 10 (PEG10), PEG10 (gene 23089)
The test is described as follows: LTEA_HepaRG_PEG10: Life Technologies and Expression Analysis (LTEA) Assay for Paternally Expressed 10 (PEG10) using HepaRG (AID 2283520).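 For AC50: differentiated HepaRG human liver cells in serum-free induction medium with 0.5% DMSO; PEG10 transcript by qRT-PCR normalised to ACTB GAPDH and POLR2A.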 The procedure, abridged: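 PEG10 transcript measured by Fluidigm qRT-PCR, normalized to three housekeeping genes, in HepaRG cells treated 48 h (highest 100 uM, half-log steps, 0.5% DMSO vehicle). Cells plated 48 h before switching to serum-free induction medium.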

Read-out in test [19]: Protein phosphatase 2A (PPP2R4), PTPA (gene 5524)
Description: LTEA_HepaRG_PPP2R4: Life Technologies and Expression Analysis (LTEA) Assay for Protein phosphatase 2A (PPP2R4) using HepaRG (AID 2283522). The procedure, abridged: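 Expression was quantified by Fluidigm qRT-PCR normalised to three housekeeping genes after 48 h treatment. Human HepaRG cells received an 8-point series from 100 µM downward by half-logs, in duplicate with 0.5% DMSO vehicle and 1 mM phenobarbital as induction control.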

Read-out in test [20]: Phosphatase and tensin (PTEN), PTEN (gene 5728)
The test is described as follows: LTEA_HepaRG_PTEN: Life Technologies and Expression Analysis (LTEA) Assay for Phosphatase and tensin (PTEN) using HepaRG (AID 2283523). The procedure, abridged:
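Expression of PTEN is quantified in the human liver line HepaRG following two days of dosing (top concentration 100 uM, half-log dilutions, 0.5% DMSO). Values derive from bidirectional curve fitting relative to DMSO controls.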

Molecules are shown by their SMILES. The source made the active and inactive calls. Rule for the calls: active = hit-call score of the fitted dose curve at least 0.9, where 1 is the maximum; inactive = score below 0.9.

Chain of Hypoxia-inducible factor 1-alpha (Homo sapiens) (Q16665 whole entry, looked up): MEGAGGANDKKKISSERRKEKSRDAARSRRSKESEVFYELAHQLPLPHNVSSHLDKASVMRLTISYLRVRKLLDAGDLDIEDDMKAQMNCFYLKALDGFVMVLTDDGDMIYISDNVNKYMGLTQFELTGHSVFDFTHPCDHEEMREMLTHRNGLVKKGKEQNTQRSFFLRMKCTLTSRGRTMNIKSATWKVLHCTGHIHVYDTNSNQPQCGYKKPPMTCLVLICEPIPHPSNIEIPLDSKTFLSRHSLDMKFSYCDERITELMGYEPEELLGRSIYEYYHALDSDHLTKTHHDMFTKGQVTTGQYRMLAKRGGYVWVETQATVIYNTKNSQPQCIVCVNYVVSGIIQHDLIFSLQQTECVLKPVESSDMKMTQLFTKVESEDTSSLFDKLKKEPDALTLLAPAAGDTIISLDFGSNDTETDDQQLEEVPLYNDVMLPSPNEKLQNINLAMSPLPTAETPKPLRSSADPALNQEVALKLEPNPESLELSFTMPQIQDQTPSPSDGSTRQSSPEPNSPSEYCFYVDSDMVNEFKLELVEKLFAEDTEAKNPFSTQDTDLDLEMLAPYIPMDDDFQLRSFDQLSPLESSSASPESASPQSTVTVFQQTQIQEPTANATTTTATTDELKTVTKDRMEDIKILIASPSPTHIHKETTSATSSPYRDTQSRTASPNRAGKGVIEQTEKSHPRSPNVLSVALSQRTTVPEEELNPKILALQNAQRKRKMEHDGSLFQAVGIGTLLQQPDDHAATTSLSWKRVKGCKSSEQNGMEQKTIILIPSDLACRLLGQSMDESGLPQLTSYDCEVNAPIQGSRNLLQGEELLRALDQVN

As to `O=C1C2(Cl)C3(Cl)C4(Cl)C(Cl)(Cl)C5(Cl)C3(Cl)C1(Cl)C5(Cl)C24Cl` (stereo not given), the AC50 – broadly, the midpoint of the concentration-response curve, whichever way the signal moves – is 91.9 µM (active) in test [1]; 92.5 µM (active) in [2]; 24.2 µM (active) in [3]; 23.8 µM (active) in test [5]; 84 µM (active) in [6]; 91.7 µM (active) in test [7]. The concentration at half-maximal activity (AC50) is 90.8 µM (active) in test [8]; 93.5 µM (active) in test [10]; 91.1 µM (active) in test [11]; 91.9 µM (active) in test [13]; 93.8 µM (active) in test [14]; 88.8 µM (active) in [15]. The concentration at half-maximal activity (AC50) in test [16] is 24.9 µM (active); in [18], 93.4 µM (active); in test [19], 15.8 µM (active). The compound was classed as inactive in [4], in test [9], in test [12], in test [17] and in test [20].

Consider `C[C@]12CCC(=O)C[C@@H]1CC[C@@H]1[C@@H]2CC[C@]2(C)[C@@H](O)CC[C@@H]12`, for which the call in test [1], in test [2], in test [3], in test [4], in test [5] and in [6] was inactive. The compound was classed as inactive in test [7], in test [8], in [9], in test [10], in test [11] and in test [12]. In addition, the compound was classed as inactive in test [13], in [14], in test [15], in test [16], in [17] and in [19]. The compound was classed as inactive in [20]. The half-maximal activity concentration (AC50) in [18] is 50 µM (active).

Turning to `CCOP(=S)(OCC)SCSP(=S)(OCC)OCC`, the compound was called inactive in test [1], in test [2], in test [4], in [6], in test [7] and in test [9]. Also, the compound was classed as inactive in test [10], in test [11], in test [12], in test [13], in test [14] and in test [15]. The compound was classed as inactive in [17], in [18], in test [19] and in test [20]. Moreover, the half-maximal activity concentration (AC50) is 9.92 µM (active) in test [3], 0.0903 µM (active) in [5], 0.064 µM (active) in test [8] and 0.09 µM (active) in [16].

For the compound `CC(=O)[O][Hg][c]1ccccc1`, the half-maximal activity concentration (AC50) in test [1] is 50 µM (active); in [3] it was 23.3 µM (active); in test [4], 2.1 µM (active); in test [5], 23.1 µM (active); in [6], 4.6 µM (active); in test [7], 16 µM (active). The AC50 is 20.6 µM (active) in test [8]; 4.54 µM (active) in [10]; 12.7 µM (active) in test [11]; 29.3 µM (active) in [13]; 15.8 µM (active) in [15]; 24.2 µM (active) in [16]. Moreover, the AC50 in [17] was 50 µM (active); in [18], 50 µM (active); in [19] it was 28 µM (active); in test [20] it was 69.5 µM (active). The compound was classed as inactive in [2], in test [9], in test [12] and in [14].

Source of the values: PubChem BioAssay (EPA / NIEHS).
